Shown are actives, neighbours in structure and some others; about 2.2% of the full set was active somewhere.
GRK2 inh = human GRK2 inhibition via aptamer displacement; P25098; bead flow cytometry, FAM-aptamer displacement from GRK2; inhibition of aptamer binding, % at 10 µM; 0.59% of 330,000 active; AID 488847;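 active means inhibition of aptamer binding above 40%, roughly 3 SD of noise, on plates passing a quality check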;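 further: median bead fluorescence of bound FAM aptamer so fluorescent compounds give negative values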
ANO1 block = inhibitors of mouse TMEM16A calcium-activated chloride channel; 1.2% of 310,000 active; AID 588511; HEK293 TMEM16A/YFP iodide influx fluorescence, ionomycin; Q8BHY3; normalized B-score (activity score, 25-100; higher = stronger inhibition) at 10 µM;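 active means ratio plate-corrected score three or more library SD toward inhibition, starting fluorescence score within five deviations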;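 further: score derived from kinetic fluorescence span divided by baseline fluorescence per well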
TMEM16A act = activators or potentiators of mouse TMEM16A chloride channel | AID 623877 | 0.3% of 340,000 active | HEK293 TMEM16A/YFP-H148Q/I152L, iodide quench fluorescence; stronger effect = lower value | B-score at 10 µM | Q8BHY3;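 active means fluorescence-ratio B-score plate-corrected deviation score at least 3 library SD below zero, with starting fluorescence score within 5 deviations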;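 further: channel opened by trigger with iodide after compound preincubation; score built on the fluorescence ratio of max minus min over baseline; more negative score means more quench and so TMEM16A activation or potentiation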
NOD2 RIPK2 PPI = blocks binding of human NOD2 to RIPK2; inhibition, % at 4.98 µM; O43353; CHO BLA complementation NOD2-RIPK2, CCF4 ratio; 0.38% of 360,000 active; in the data active means inhibition above about 21%;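 further: 0% = vehicle only and 100% = reference blocker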
TLR4-MyD88 BLA = TLR4-MyD88 interaction inhibition in cells | O00206+Q99836 | HeLa CL3-4 TLR4/MyD88 BLA complementation, FRET ratio | inhibition, % at 8.4 µM | 0.18% of 200,000 active | AID 861; in the data active means inhibition above about 25%;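 further: 0% = vehicle and 100% = reference inhibitor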
TLR9-MyD88 block = blocks human TLR9 binding to MyD88 | CHO BLA complementation TLR9-MyD88, CCF4 FRET ratio | Q9NR96+Q99836 | AID 504734 | 0.21% of 340,000 active | inhibition, % at 4.98 µM;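 active means inhibition above the mean over all tested compounds plus 3 SD, cut at about 21% in these data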;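 further: 0% = DMSO only wells and 100% = clavulanate BLA inhibitor control wells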
* marks the source's active call; other numbers are inactive results; i = inactive; nt = no result shown.

SMILES | GRK2 inh | ANO1 block | TMEM16A act | NOD2 RIPK2 PPI | TLR4-MyD88 BLA | TLR9-MyD88 block
CCN(CC)C(=O)[C@H]1CC(CC(=O)NCC23CC4CC(CC(C4)C2)C3)C(=O)N2CCc3c([nH]c4ccc(OC)cc34)[C@]12C (stereo partly specified) | 44.0* | nt | nt | 2.7 | nt | 1.0
O=C1c2ccccc2S(=O)(=O)c2cc(C(=O)N(c3ccccn3)c3ccccn3)ccc21 | 1.0 | i | -7.52* | -7.1 | 0.6 | 2.5
Cc1[nH]n(-c2ccccc2)c(=O)c1/C=N/N1CCOCC1 | 0.0 | i | -7.38* | -1.7 | nt | -1.1
Cc1c(N=Cc2cccs2)c(=O)n(-c2ccccc2)n1C | 0.0 | 100* | i | -3.1 | -10.9 | 3.5
COc1ccc(-c2coc3c(CN4CCCCC4)c(O)c(CN4CCCCC4)c(O)c3c2=O)cc1 | 100.0* | i | nt | nt | 12.7 | nt
Cc1ccc2c(c1)NC(c1cccs1)C1=C(CC(C)(C)CC1=O)N2 (stereo unspecified) | 0.0 | i | -5.06* | -0.2 | 1.9 | -0.5
Cc1ccc(-n2nc3c(c2NC(=O)CC(C)C)CS(=O)(=O)C3)cc1 | 1.0 | i | i | 2.0 | nt | -6.8
COc1ccc2c(CC(=O)OCC(=O)Nc3ccc(C)cc3)coc2c1 | 44.0* | nt | i | 6.4 | nt | -0.6
COc1cc(CNc2ncnc3c2ncn3[C@H]2CN(Cc3ccncc3)C[C@@H](CO)O2)cc(OC)c1OC | nt | nt | nt | -8.9 | nt | nt
O=C1S/C(=C\c2ccc(O)c([N+](=O)[O-])c2)C(=O)N1Cc1cccc([N+](=O)[O-])c1 | 1.0 | 100* | i | -13.0 | 6.8 | nt
CCCc1cc(=O)oc2cc(C)cc(OC(C)C(=O)NCC(O)c3ccccc3)c12 (stereo unspecified) | 0.0 | i | i | 0.0 | nt | -0.1
CC1(C)CC1C(=O)Nc1ccc([N+](=O)[O-])cc1Br (stereo unspecified) | 0.0 | i | i | 3.0 | -9.3 | 2.9
COc1cc(CN2CCc3ccccc3C2)ccc1O | 6.0 | i | i | 19.6 | nt | 12.6
Nc1nnc(CCS(=O)(=O)c2cc(Cl)ccc2Cl)s1 | 1.0 | i | i | -5.6 | -4.0 | -6.4
C#CCOCCOCCOCCNc1nc(N2CCN(C(=O)[C@H](CO)n3cc([C@@H](N)C(C)C)nn3)CC2)nc(N2CCN(C(=O)[C@H](CO)n3cc([C@@H](N)C(C)C)nn3)CC2)n1 | nt | nt | i | -2.7 | nt | -3.1
O=C(NC(Nc1nc2ccc([N+](=O)[O-])cc2s1)(C(F)(F)F)C(F)(F)F)c1ccccc1Cl | 3.0 | 100* | i | 19.1 | -17.3 | 0.9
CCN1/C(=C/c2ccc3cc(C)ccc3[n+]2CC)Sc2cc(C)c(C)cc21 | nt | nt | i | -7.3 | 3.0 | 5.7
Cc1ccc(/C=C/C(=O)Nc2nnc(SCc3ccc(C#N)cc3)s2)o1 | 100.0* | i | i | 5.3 | 10.3 | -12.6
COc1ccc(C(=O)Nc2cc(C)nn2-c2ccc(C)cc2)cc1 | 0.0 | i | i | -4.5 | nt | -4.7
CCCS(=O)(=O)N1CCN(C2CCC(C)CC2)CC1 (stereo unspecified) | 0.0 | i | i | 5.9 | -10.1 | 5.2
O=C(O)c1ccc(-c2sc(Nc3ccccc3)n[n+]2-c2ccc(F)cc2)cc1 | 2.0 | i | i | 0.7 | nt | 2.4
CC1(C)NC(=O)N(CC(O)COc2ccccc2C(=O)Nc2ccccc2)C1=O (stereo unspecified) | 3.0 | i | i | -6.1 | 8.2 | -1.8
COC(=O)C[C@@H]1CC[C@@H](NC(=O)Nc2cc(F)ccc2F)[C@@H](CO)O1 | nt | nt | nt | 2.6 | nt | nt
C=CC[n+]1c(-c2ccc(OC)cc2)csc1NNC(=O)Nc1ccccc1 | 1.0 | 100* | i | -1.2 | 9.4 | 3.3
COc1ccc(OC)c(CN2C(=O)CSCC2(C)C(=O)Nc2c(C)cccc2C)c1 (stereo unspecified) | nt | nt | nt | -2.9 | nt | nt
COC1=C/C(=C/c2c(N)n3cc(C)sc3nc2=O)C=CC1=O | 0.0 | i | i | 6.0 | 7.4 | -3.0
O=C(NCCc1ccc(Cl)cc1)C1CCN(c2ncccn2)CC1 | 0.0 | i | i | 0.8 | -8.8 | -6.8
COc1cccc(COc2cc3ccccc3nc2C)c1 | 0.0 | 25* | i | 15.5 | 8.5 | -9.0
Cc1ccccc1OCC(O)CN(CCO)Cc1ccccc1 (stereo unspecified) | 0.0 | i | -37.9* | -6.1 | -12.0 | -2.1

Screening results deposited in PubChem by several laboratories.
